From PubChem BioAssay come the findings set out here.

The nature of the test: small-molecule binders of probe aLefty1, primary screen, biochemical, small-molecule microarray, 635/667 nm fluorescence (AID 1153).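 Note: score merges spot fluorescence with signal-to-noise ratio from the scanned slide images.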 To be noted: higher = more signal.
For `CCCC[C@@H](O)C1=C(COC)Cn2c(=O)n(-c3ccccc3)c(=O)n2[C@H]1CO`, the composite z-score is -0.224.
Under `CCN(CC)c1ccc(N2CC=CC34O[C@@H]5C=CCOC(=O)[C@@H]5[C@H]3C(=O)N(CCCO)[C@@H]4C2=O)cc1` (stereo not given in full) stands 0.027; under `COCCOC(=O)N1C(=O)[C@@]2(c3cc(C#CCC(C(=O)OC)C(=O)OC)ccc31)[C@H](c1ccc(OCCO)cc1)N1[C@H](c3ccccc3)[C@H](c3ccccc3)OC(=O)[C@H]1[C@@H]2C(=O)N1CCCCCCC1`, 2.81; under `CCOC(=O)C1=CC[C@@H](c2ccc(F)cc2)N(S(=O)(=O)c2ccc(C)cc2)[C@H]1c1ccc([N+](=O)[O-])cc1`, -0.0946.
`COC(=O)c1c(CC[C@@H](CO)NC(=O)N[C@@H](Cc2ccccc2)Cn2cc(-c3cncn3C)nn2)oc(C(C)=O)c1C(=O)OC` had a composite z-score of -0.147.
Turning to `O=C(NCCO)C1=C[C@H](Oc2ccccc2I)[C@@H](O)[C@H](NCc2ccc(F)cc2)C1`, the composite z-score was -0.338.
For `CCCCN1CC=CC23O[C@@H]4/C=C\CCC(C)OC(=O)C4[C@H]2C(=O)N(C(C)CO)[C@@H]3C1=O` (stereo not given in full), the composite z-score was -0.331.
As for `CC(C)C[C@@H]1NC(=O)C([C@@H](C)OCc2ccccc2)NC(=O)[C@@]23C(=O)N[C@@H](Cc4ccccc4)C2[C@H](C)[C@@]2(C)O[C@H]2C3/C=C/CC/C=C/CNC1=O` (stereo not given in full), the figure is -0.164.
As for `COCCOC(=O)N1C(=O)[C@@]2(c3cc(C#CCCO)ccc31)[C@H](C(=O)N1CCc3cc(OC)c(OC)cc3C1)[C@H]1C(=O)O[C@H](c3ccccc3)[C@H](c3ccccc3)N1[C@@H]2c1ccccc1OCCO`, the figure is 1.33; as for `COc1ccc([Si](C)(C)[C@H]2[C@H](CC(=O)N3Cc4ccccc4C[C@H]3CO)O[C@@]3(C(=O)N(Cc4cccc(N5C(=O)c6cccc7cccc5c67)c4)c4ccccc43)[C@@H]2C)cc1`, -0.362; as for `CN1C(=O)C2C(C1=O)C1C=C(c3ccc(CO)cc3)C2C(c2cccs2)N1C` (stereo not given), 0.186.
The molecule `CC(C)CNC(=O)[C@@]1(C)c2ccccc2C(=O)N(Cc2cc(F)cc(C(F)(F)F)c2)[C@H]1c1ccc(CO)cc1` came in with a composite z-score of 0.163.
In turn, `COc1ccc([Si](C)(C)[C@H]2[C@H](CCO)O[C@@]3(C(=O)N(Cc4ccc(N5CCOC5=O)cc4)c4ccccc43)[C@@H]2C)cc1` yielded a composite z-score of 0.203.
Take `CCCC=C(CCC)[C@@H](NC(=O)c1ccco1)c1ccc(C(=O)OC)cc1`: the composite z-score is 0.48.
Under `CO[C@H]1O[C@H](CO)[C@@H](OC(=O)Nc2ccc(C(F)(F)F)cc2)[C@H](OC(=O)Nc2ccccc2-c2ccccc2)[C@@H]1OC(=O)Nc1ccccc1-c1ccccc1` stands 0.534.
As for `CC[C@H](C)C(=O)O[C@H]1CC[C@]2(C)C3=C(CCC2C1(C)C)[C@]1(C)CC[C@H]([C@H](C)CCCC(C)C)[C@@]1(C)CC3` (stereo not given in full), the figure is -0.142; as for `COCCn1c(C(=O)N2CCCC2)cc2c1C[C@H]1CN(C(=O)c3ccccc3)[C@@](Cc3ccccc3)(C(=O)OC)[C@@H]21`, 1.46.
Under `C[C@]1(C(=O)NCC(F)(F)F)c2ccccc2C(=O)N(Cc2ccc(OC(F)(F)F)cc2)[C@H]1c1ccc(CO)cc1` stands -0.284; under `CN(C)CCCNC(=O)[C@@H]1c2ccccc2C(=O)N(C2Cc3ccccc3C2)[C@H]1c1ccc(CO)cc1`, -0.765.
In turn, `Cc1c(NC(=O)/C(C#N)=C/c2ccc(Cl)cc2)c(=O)n(-c2ccccc2)n1C` gave a composite z-score of 0.0042.
In the case of `C=CCC(OC(C)=O)[C@@H]1[C@@H](N(Cc2ccc(-c3ccccc3)cc2)C(=O)c2cccc3ccccc23)c2cc(OCCCO)ccc2N1C(=O)c1ccc2ccccc2c1` (stereo not given in full), the composite z-score is -0.0447.
The molecule `COCCOC(=O)N1C(=O)[C@@]2(c3ccccc31)[C@H](c1ccc(OCCO)cc1)N1[C@H](c3ccccc3)[C@H](c3ccccc3)OC(=O)[C@H]1[C@@H]2C(=O)N1CCN(c2ncccn2)CC1` registered a composite z-score of 0.547.
`C=C(/C(=C/C[C@@H](OC(C)=O)c1ccccc1OCCO)c1cc(C(=O)OC)ccc1OC)C(C)C` had a composite z-score of -0.0545.
The molecule `CCCC[C@H]1OB(O)C[C@H]2C1=C(COC)C[C@H]1C(=O)C=CC(=O)[C@H]12` returned a composite z-score of -0.188.
Under `COc1ccc(NC(=O)O[C@H]2[C@H](OC(=O)Nc3ccc4c(c3)OCO4)[C@H](OC(=O)Nc3ccc4c(c3)OCO4)[C@@H](OC)O[C@@H]2CO)cc1` stands 0.114.
`C=CCN1C(=O)[C@]2(O[C@H](CCO)[C@@H]([Si](C)(C)c3ccc(OC)cc3)[C@@H]2C)c2ccccc21` displayed a composite z-score of -0.33.
Under `COC(=O)[C@]1(CO)N=C(c2ccc(OCCCO)cc2)O[C@@H]1c1ccccc1CN=[N+]=[N-]` stands -0.0626; under `COc1cccc(OC)c1C(=O)O[C@H]1[C@@H]2OC(=O)[C@H](Cc3cccc(Br)c3)C/C=C/C[C@@H](Cc3cccc(Br)c3)C(=O)O[C@H]2[C@@H](OC)O[C@@H]1CO`, -0.0559.
In turn, `COCCOC(=O)N1C(=O)[C@@]2(c3cc(C#CC4(O)CCCCCC4)ccc31)[C@H](C(=O)NC[C@H](O)c1ccccc1)[C@H]1C(=O)O[C@H](c3ccccc3)[C@H](c3ccccc3)N1[C@@H]2c1ccc(O)cc1` gave a composite z-score of 0.501.
As for `O=C1C2C=CC(C(O)c3ccc([N+](=O)[O-])cc3)N(Nc3ccccc3)C2C(=O)N1c1ccccc1` (stereo not given), the figure is 0.124; as for `C=C(CCCC)C(=O)CC[C@H](OC(C)=O)c1ccccc1OCCO`, 0.149; as for `C=C(COC)/C(=C/C[C@H](OC(=O)c1ccncc1)c1ccc(OCCO)cc1)c1cc(C(=O)OC)ccc1OC`, 0.0999.
On to `COC(=O)[C@@]1(Cc2ccc(OC)cc2)[C@@H]2[C@@H](CC(=O)[C@H]2CC(=O)C(=O)N2CCCC2)CN1C(=O)c1ccccc1`, for which the composite z-score amounted to 2.14.
The molecule `CCOC(=O)C[C@H]1[C@H](OC(=O)c2ccc(-c3ccccc3)cc2)[C@@H](NC(=O)CC(C)C)c2cc(OCCCO)ccc2N1C(=O)Cc1ccc(OC)cc1` displayed a composite z-score of -0.323.
The molecule `C=CCN1C(=O)[C@]2(O[C@H](CCn3cc([C@H](O)c4ccccc4)nn3)[C@@H]([Si](C)(C)c3ccc(OC)cc3)[C@@H]2C)c2cc(N3C(=O)c4cccc5cccc3c45)ccc21` displayed a composite z-score of -0.101.
